UHRF1 binding = blocks human UHRF1 binding to methylated DNA. 0.75% of 370,000 active. inhibition, % at 4.4 µM. Q96T88. UHRF1 binding to methylated oligo, TR-FRET; in the data active = inhibition above about 21%;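 also: UHRF1 SRA domain binding a hemimethylated CpG hairpin DNA probe; 0% = median of test compound wells and 100% = reference inhibitor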
MBD2 inh = MBD2-methylated oligo binding inhibition | TR-FRET, MBD2 binding to methylated oligonucleotide | inhibition, % at 4.4 µM | 0.31% of 370,000 active | AID 686964; in the data active = inhibition above about 13%
Target sequence (Q9UBB5 whole entry, looked up): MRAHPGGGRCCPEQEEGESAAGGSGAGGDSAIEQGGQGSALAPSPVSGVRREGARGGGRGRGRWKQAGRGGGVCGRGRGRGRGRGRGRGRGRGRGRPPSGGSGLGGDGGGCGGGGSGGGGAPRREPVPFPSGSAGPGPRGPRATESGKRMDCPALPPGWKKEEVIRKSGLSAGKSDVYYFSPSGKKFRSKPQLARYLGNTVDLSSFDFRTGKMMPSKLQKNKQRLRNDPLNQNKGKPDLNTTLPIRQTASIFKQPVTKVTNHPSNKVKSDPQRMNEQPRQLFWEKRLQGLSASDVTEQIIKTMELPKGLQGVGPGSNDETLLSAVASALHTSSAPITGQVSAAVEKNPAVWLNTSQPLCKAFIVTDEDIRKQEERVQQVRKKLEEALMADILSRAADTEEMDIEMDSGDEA
DNMT1 block = DNMT1 (human) enzyme inhibition; P26358; DNMT1 molecular beacon, Hinp1I cleavage, fluorescence; inhibition (reported as % activation of signal), % at 10 µM; 0.83% of 360,000 active; in the data active = inhibition above about 50%
PG9 binder = small molecules binding HIV-1 gp120 antibody PG9; TR-FRET gp120-PG9 antibody binding; inhibition, % at 6.7 µM; 0.43% of 360,000 active; in the data active = inhibition above about 8.5%
rCAG RNA binder = binds r(CAG) RNA repeats; inhibition, % at 3 µM; 1.3% of 370,000 active; r(CAG) RNA repeat, TO-PRO-1 dye displacement fluorescence; AID 651821;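 active = inhibition above the plate cutoff, the mean of all test compounds on that plate plus 3 SD, cut at about 35% in these data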;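 also: 0% = DMSO alone and 100% = 100 µM mitoxantrone as full dye displacement; higher means more dye released from RNA so lower well fluorescence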
LEDGF integ inh = blocks HIV-1 LEDGF/p75-dependent DNA integration | TR-FRET IN-LEDGF/p75 DNA integration, Eu/Cy5 | inhibition, % at 3.7 µM | 0.64% of 370,000 active | AID 743269;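 active = inhibition above the screen-wide mean plus 3 SD, cut at about 13% in these data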;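 also: signal is the Cy5 over europium emission ratio at 671 and 618 nm; 0% = plate median of compound wells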
rCAG bind conf = r(CAG) RNA repeat binding, confirmation. 70% of 4,300 active. inhibition, % at 3 µM. TO-PRO-1 dye displacement fluorescence. shares compounds with rCAG RNA binder. AID 652065;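 active = inhibition above a per-plate cutoff, the mean inhibition of sample wells plus 3 SD, cut at about 35% in these data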;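 also: loss of TO-PRO-1 fluorescence as compound displaces dye from 1x1 AA loop RNA; 0% = DMSO only wells and 100% = 100 µM mitoxantrone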
DNA CAG counter = disrupts DNA CAG TO-PRO-1 complex, flagging rCAG hits. shares compounds with rCAG RNA binder. d(CAG) DNA oligo TO-PRO-1 dye displacement, fluorescence. inhibition, % at 3 µM. AID 652068. 94% of 4,300 active;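 active = inhibition above its plate's cutoff, the mean test-well inhibition plus 3 SD, cut at about 4.8% in these data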;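 also: 0% = DNA dye mix with DMSO and 100% = 100 µM mitoxantrone; hits displace the dye from DNA and so lower well fluorescence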
* = called active by the depositor; . = not tested or not shown. A selection: hits, their analogues and other compounds. The true share with any hit is near 3.5%.

SMILES	UHRF1 binding	MBD2 inh	DNMT1 block	PG9 binder	rCAG RNA binder	LEDGF integ inh	rCAG bind conf	DNA CAG counter
O=C(Nc1c(-c2ccccc2)[nH][nH]c1=O)c1ccc(-c2ccccc2)cc1	-6	4	.	0	5	-2	.	.
Cc1cc(F)ccc1NC(=O)c1ccc(NS(=O)(=O)c2cccs2)cc1	-3	2	-4	1	8	-2	.	.
O=C(N/N=C/c1ccccc1C(=O)O)c1cc(-c2ccc3c4c(cccc24)CC3)n[nH]1	-1	2	-3	-2	58*	2	62*	24*
C[C@H]1COc2cc(N3CCCCC3)ccc2S(=O)(=O)N1	5	-3	.	-1	3	4	.	.
COc1ccc(C(=O)Nc2nnc(S(=O)(=O)N(C)Cc3ccc(F)cc3)s2)cc1OC	3	-4	-6	1	26	0	.	.
Cc1cc(C)nc(OC(C(=O)O)C(OCCc2ccccc2)(c2ccc(F)cc2)c2ccc(F)cc2)n1 (stereo unspecified)	2	3	6	0	36*	-4	49*	11*
O=C(CSc1nc2ccccc2n1Cc1ccc(Cl)cc1)N/N=C/c1ccccc1C(=O)O	1	2	-4	0	53*	-4	56*	18*
CC(=O)c1sc(NC(=O)COc2ccc([N+](=O)[O-])cc2)nc1C	3	3	5	-2	5	1	.	.
O=C(O)Cc1cccc2ccccc12	-3	4	0	0	1	4	.	.
O=C(O)c1ccc2c(c1)C(=O)N(CCCCCCCN1C(=O)c3ccc(C(=O)O)cc3C1=O)C2=O	0	-4	-2	-2	37*	-2	23	4
CCN(CC)c1ccc(C(=O)OCc2cc(=O)oc3cc(O)ccc23)cc1	0	-3	-4	3	36*	0	43*	19*
Cc1ccc(C)c(OCCn2nnc3ccccc32)c1	-2	4	8	0	2	3	.	.
N#Cc1ccccc1S(=O)(=O)N1CCN(C(=O)CN(Cc2ccco2)Cc2cccs2)CC1	0	-2	1	-1	3	3	.	.
Cc1nnc(NC(=O)Nc2cccc(Cl)c2)s1	-1	2	-4	-1	50*	0	9	12*
Cc1ccc(S(=O)(=O)N2[C@@H](c3cccc(Cl)c3)C(C(=O)O)=CC[C@H]2c2cccc(C)c2)cc1	-1	-1	2	1	10	1	.	.
Cc1ccc2c(c1)S(=O)(=O)N(C)C(c1ccccc1)=C2	0	-2	1	-2	4	3	.	.
Cc1cc(NS(=O)(=O)c2ccc(NC(=O)C(C)Oc3cc(C)c(Cl)c(C)c3)cc2)no1 (stereo unspecified)	1	0	2	-2	69*	0	66*	28*
COc1ccc([C@@H]2CC=C(C(=O)O)[C@H](c3ccc(Cl)cc3)N2S(=O)(=O)c2ccc(C)cc2)cc1OC	5	1	2	-1	57*	5	34	9.3*
CCOc1ccc(Nc2nc(Cc3nnc(SCC(=O)O)o3)cs2)cc1	-1	0	3	-3	46*	3	29	9.0*
O=C(Nc1ccccc1-c1nnn(CC(=O)N2CCOCC2)n1)c1ccccc1F	0	4	-3	-1	0	-2	.	.
COc1ccc(C(C(=O)Nc2c(C)cccc2C)n2c(=O)c(-c3ccco3)nc3ccccc32)cc1 (stereo unspecified)	-6	-10	.	-2	38*	8	15	10*
Cc1c(C(=O)Nc2ccc(S(N)(=O)=O)cc2)oc2ccc(Cl)cc12	-4	4	17	3	7	1	.	.

Screening data (PubChem)
